From PubChem BioAssay (NCI)
Compounds without any hit were thinned out: in the full panel of roughly 79,000, 15% have a hit. Rule as the data show it: active = growth inhibition above about 70%; inactive = the rest.

Columns and labels:
[1] = NCI Yeast Anticancer Drug Screen. Data for the rad50 strain (AID 155);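 also: 0% = growth of vehicle-only cultures of the same strain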; conditions: S. cerevisiae rad50 strain growth inhibition; at 50.0 µM; active compounds read high
Outline: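 Yeast carrying a defined DNA repair defect were exposed to test compounds, and growth was compared with vehicle-treated controls to give percent inhibition.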

[2] = NCI Yeast Anticancer Drug Screen. Data for the mec2-1 strain (AID 157); conditions: S. cerevisiae mec2-1 strain, at 50.0 µM, active compounds read high
Outline: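 Cells of the genetically defined mec2-1 yeast strain are incubated with test compound. Inhibition of growth is calculated against vehicle-treated controls.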

[3] = NCI Yeast Anticancer Drug Screen. Data for the sgs1 mgt1 strain (AID 161);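 also: 0% = growth of cultures given vehicle only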; conditions: S. cerevisiae sgs1 mgt1 strain, at 50.0 µM, active compounds read high
Outline: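 Inhibition of yeast growth, normalised to vehicle-treated controls, is reported for a strain bearing genetic alterations in DNA damage repair.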

[4] = NCI Yeast Anticancer Drug Screen. Data for the cln2 rad14 strain (AID 165);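 also: 0% = growth equal to vehicle treated cultures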; conditions: S. cerevisiae cln2 rad14 strain, at 50.0 µM, active compounds read high
Outline: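 The screen exposed genetically defined yeast (cln2 rad14) to test compounds and scored growth inhibition relative to vehicle-treated controls.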

[5] = NCI Yeast Anticancer Drug Screen. Data for the bub3 strain (AID 167); conditions: S. cerevisiae bub3 mutant strain, at 50.0 µM, active compounds read high
Outline: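 Compounds were applied to a genetically altered yeast strain carrying a cell-cycle control defect. Growth inhibition was scored against vehicle-treated controls.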

[6] = NCI Yeast Anticancer Drug Screen. Data for the mlh1 rad18 strain (AID 175); conditions: S. cerevisiae mlh1 rad18 strain growth inhibition; at 50.0 µM; active compounds read high
Outline: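 Compound-treated yeast growth, normalised to vehicle controls. Strain bears defined DNA repair mutations.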

Measured: growth inhibition

O=C1N2Cc3c4ccc5c3CN3C(=O)N6Cc7c(ccc(c7CN1C6(c1ccccc1)C23c1ccccc1)OCCOCCOc1cc(Br)c(Br)cc1OCCOCCO4)OCCOCCOc1cc(Br)c(Br)cc1OCCOCCO5 (stereo not given)
inactive: [1] -4.95% | [2] 8.95% | [3] -3.45% | [4] 18.1% | [5] -1.8% | [6] -16.4%

CN=NNc1ccc(C(=O)NC(C)C)cc1
inactive: [1] -3.65% | [2] -2% | [3] -8.2% | [4] -1.15% | [5] -13.7% | [6] -14.7%

COc1ccc(-n2c(=O)c(N=Nc3ccccc3)c(O)n(-c3ccccc3OC)c2=S)cc1
inactive: [1] 39.5% | [2] -13.6% | [3] 40.5% | [4] -13.7% | [5] 8.95% | [6] 15.3%

CCOC(=O)C(C)c1nc2cc(F)c(F)cc2[nH]c1=O (stereo not given)
inactive: [1] -5.45% | [2] 26.5% | [3] 9% | [4] 2.6% | [5] 4.1% | [6] -19.4%

C=C1CC(C)(C)CN(Cc2ccc([N+](=O)[O-])cc2)C(C(=O)OC)=C1C(=O)OC
inactive: [1] 20.4% | [2] -2.55% | [3] 24.4% | [4] 16.8% | [5] -13.8% | [6] 13.2%

COc1cccc(/C(C#N)=C\O)c1
inactive: [1] -17.2% | [2] -36.9% | [3] -29.9% | [4] 3.2% | [5] -42.9% | [6] -8.8%

CC(C)c1nnnn1C12CC3CC(CC(C3)C1)C2
inactive: [1] 2.75% | [2] -13.2% | [3] 1% | [4] -17.4% | [5] -3.3% | [6] 11.5%

Br/C(=N\Nc1nn[nH]n1)c1ccncc1
inactive: [1] -15.1% | [2] 1.75% | [3] -26.1% | [4] -22% | [5] -21.8% | [6] -28.9%

O=C(Nc1ccc(CCc2ccc(NC(=O)C34CC5CC(CC(C5)C3)C4)cc2)cc1)C12CC3CC(CC(C3)C1)C2
inactive: [1] -9.65% | [2] -6.55% | [3] 13.8% | [4] -0.45% | [5] -0.25% | [6] 2.55%

Cc1cc(NS(=O)(=O)c2ccc(NC(=O)c3cccn4c(=O)c5ccccc5nc34)cc2)no1
inactive: [1] -24.6% | [2] 3.7% | [3] -44% | [4] 0.8% | [5] -14.7% | [6] -8.8%

CCC(=O)OC1(c2ccccc2)C(CN(C)C)CCCC1CN(C)C (stereo not given)
inactive: [1] -11.2% | [2] -17.6% | [3] -22.2% | [4] -47.9% | [5] 2.85% | [6] -14.9%

CCNC(CC(N)=O)C(=O)O (stereo not given)
inactive: [1] -22.1% | [2] -3.75% | [3] 0.15% | [4] -4.05% | [5] -26.4% | [6] -11.6%

O=C(O)c1ccccc1C(=O)c1ccc(Br)cc1
inactive: [1] 8.4% | [2] -20.7% | [3] 10.8% | [4] 14.6% | [5] -3.45% | [6] 10.1%

O=C1CCCNn2c(nc3ncccc3c2=O)N1
inactive: [1] 17.3% | [2] 37% | [3] 9% | [4] -20.6% | [5] 10.1% | [6] -41.1%

CCO[C@H]1OC(=O)[C@@H]2C(c3ccc([N+](=O)[O-])cc3)=NO[C@H]12
inactive: [1] -12% | [2] -32.5% | [3] -12.9% | [4] 2.7% | [5] 4.85% | [6] -29.8%

CC(C)c1ccc(NC(=S)NCCO)cc1
inactive: [1] -7.95% | [2] -4% | [3] -21.7% | [4] -9.65% | [5] -4.1% | [6] -10.9%

CCOC(=O)C1=C(c2ccccc2)NC(c2ccccc2)=C(C(=O)OCC)c2c1c(=O)cc[nH]c2=O
inactive: [1] -19.6% | [2] 1.45% | [3] 18.1% | [4] 18.2% | [5] -9.9% | [6] 2.35%

O=S(=O)(O)CCCO
inactive: [1] 0.4% | [2] -44.3% | [3] -14.7% | [4] -1.05% | [5] -0.45% | [6] -2.4%

C=Cc1nnnn1C
inactive: [1] 7.45% | [2] 16.2% | [3] -5.85% | [4] 10.3% | [5] 10.4% | [6] 10.8%

O=C1Oc2ccccc2CC1C(=O)c1ccc(Cl)cc1 (stereo not given)
inactive: [1] -7.75% | [2] -0.25% | [3] 8.95% | [4] -61.1% | [5] -21.4% | [6] 7.75%

CCCCC1NNC(CCCC)NN1 (stereo not given)
inactive: [1] 2.8% | [2] -15.2% | [3] -18.8% | [4] -25.8% | [5] -6.3% | [6] -1.4%

O=C(NCC1(c2ccc3c(c2)OCO3)OCCO1)c1ccccc1[N+](=O)[O-]
inactive: [1] 20% | [2] -4.1% | [3] -2.1% | [4] -42.6% | [5] -5.75% | [6] 2.6%

COC(=O)c1ccccc1NC(=O)c1cccc(Cl)c1
inactive: [1] 20.9% | [2] 6.85% | [3] 20.6% | [4] 16% | [5] 30.4% | [6] 23.7%

COc1cc(C=O)ccc1OC(=O)Nc1cccc(C(C)=O)c1
inactive: [1] 4.7% | [2] 23.6% | [3] 15.9% | [4] 7.65% | [5] 18.9% | [6] -18.6%

CCOC(OCC)c1ccccc1C
inactive: [1] 27.9% | [2] 9.3% | [3] 8.25% | [4] -36.5% | [5] 15.2% | [6] 20.4%

Nc1nc(-c2ccccc2)c(Cl)c(-c2cc(Cl)ccc2O)n1
inactive: [1] -1.45% | [2] -1.3% | [3] -10.4% | [4] 25.3% | [5] 4.25% | [6] 2.7%

O=C(NCC(C(=O)OCc1ccccc1)C(=O)OCc1ccccc1)OCc1ccccc1
inactive: [1] -8.9% | [2] -13.8% | [3] 1.55% | [4] -14.1% | [5] -24.4% | [6] -12.3%

CCOC(=O)C(Cc1ccccc1)Nc1c(Cl)c(=O)oc2ccc(C)cc12 (stereo not given)
inactive: [1] 18.6% | [2] -3.2% | [3] 32.7% | [4] 26.9% | [5] -16.4% | [6] 19.6%

C[C@]12C(=O)OC[C@H](c3ccccc3)N1C(=O)N(Cc1ccccc1)[C@@H]2CO
inactive: [1] -27.8% | [2] -26.1% | [3] -17.6% | [4] 1.6% | [5] 17.1% | [6] -9.5%

CC1(C)OC(=O)c2ccccc21
inactive: [1] 30.1% | [2] 3% | [3] -5.05% | [4] -14.8% | [5] 1.35% | [6] 2.2%

O=[N+]([O-])c1ccc2nc(/C=C(\O)c3ccccc3)c(NC34CC5CC(CC(C5)C3)C4)nc2c1
inactive: [1] 16.4% | [2] -17.5% | [3] 13.9% | [4] -39.4% | [5] -17.8% | [6] -2.35%

O=C(CC(=O)c1ccccc1)Cc1ccccc1.O=C(CC(=O)c1ccccc1)Cc1ccccc1.[Cu]
inactive: [1] 60% | [2] 22.6% | [3] 55.6% | [4] 12.7% | [5] 12.2% | [6] 41.2%

c1ccc(COCCc2ccccn2)cc1
inactive: [1] -5.3% | [2] -19.9% | [3] -3.85% | [4] -26.1% | [5] -22.2% | [6] -20.4%

CC(=O)N1Cc2c(nc[nH]c2=O)C1C (stereo not given)
inactive: [1] -8.05% | [2] 27.4% | [3] -7.6% | [4] 14.9% | [5] 5.2% | [6] 0.45%

O=C(c1ccc(O)cc1)C1N=NCC1c1ccccc1 (stereo not given)
inactive: [1] -15.8% | [2] -9.8% | [3] -11.8% | [4] -17.8% | [5] 56.8% | [6] 13.8%

CCC(=O)Cc1cnccn1
inactive: [1] -47.1% | [2] -32.5% | [3] -12.3% | [4] -10.1% | [5] -9.15% | [6] -12.4%

CC1=CC(=C2C=CC(=O)C=C2)C=C(C)N1C
inactive: [1] 5.6% | [2] -5.55% | [3] -8.05% | [4] -4.5% | [5] 2.4% | [6] -3.65%

O=C(C[n+]1ccccc1)N/N=C(/CCC(=O)N(Cc1ccccc1)Cc1ccccc1)CC(=O)c1ccccc1
inactive: [1] -21.1% | [2] -21.8% | [3] -38% | [4] 0.85% | [5] -26.6% | [6] -21.8%

CC(O)(C#Cc1ccccc1)c1nc2ccccc2s1 (stereo not given)
inactive: [1] 1.2% | [2] -5% | [3] -4.95% | [4] -7.65% | [5] 17.2% | [6] 4.35%

COc1ccc(/C(=N/N)c2ccccc2)cc1
inactive: [1] 3.6% | [2] -40.5% | [3] -23.6% | [4] -42.4% | [5] -18.8% | [6] -2.15%
